Compound activity: PubChem BioAssay, National Center for Advancing Translational Sciences (NCATS)
The list is not random: actives were taken first. Their share in the collection is about 18%.
PLK1 PBD block: PLK1 (human) polo-box domain binding inhibition. Plk1 PBD binding of FITC phosphopeptide, fluorescence polarization. P53350. Potency, µM, inactives show max response, negative = inhibition, usual class: inhibitors. 2.8% of 360,000 active; further: series mostly up to about 57 µM; nearly all actives have a fitted effect of over 65% in size
TDP1 inh: blocks human tyrosyl-DNA phosphodiesterase 1; AID 485290; Potency, µM (series often up to 130 µM), inactives show at the highest dose activity change, negative = inhibition, usual class: inhibitors; 0.28% of 350,000 active; recombinant TDP1, AlphaScreen DNA substrate cleavage; further: nearly all actives have a fitted effect of over 40% in size
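Tdp1 1 nM final; 15 min RT w/ cpd; substrate 15 nM, 5 min; beads 10 ug/ml, 10 min; AlphaScreen read. Neg ctrl: no enzyme.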
TDP1 cell CPT: DT40-hTDP1 cell growth loss with CPT. chicken DT40 Tdp1-/-;hTDP1 cells + 20 nM CPT, ATP luminescence, 48 h. Potency, µM (highest dose often 46.2 µM), inactives show at the highest dose activity change, negative = growth inhibition, most hits filed as inhibitors. 12% of 420,000 active. AID 686979; further: nearly all actives have a fitted effect of over 55% in size
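Chicken DT40 Tdp1-/- cells complemented with human TDP1, 400 cells/well, exposed to compounds plus 20 nM camptothecin for at least 48 h at 37 C; viability read as ATP content by CellTiter-Glo luminescence.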
VDR inh: inhibitors of human vitamin D receptor; P11473; VDR-SRC2-3 peptide fluorescence polarization, 2 h; Potency, µM, without a hit: max response, negative = inhibition, most hits filed as inhibitors; 0.93% of 400,000 active
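Fluorescence polarization assay of small-molecule disruption of VDR binding to coregulator peptide SRC2-3. Compounds and controls pin-transferred, then read after 2 h incubation at ambient room temperature.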
KAT2A inh: inhibitors of human GCN5L2 histone acetyltransferase. Q92830. GCN5L2 HAT assay, ThioGlo1 CoA-SH fluorescence. Potency, µM (top dose mostly 58.9 µM), for the others: top-dose activity change, negative = inhibition, actives largely listed as inhibitors. 0.21% of 390,000 active. AID 504327
Target sequence (Q92830 whole entry, looked up): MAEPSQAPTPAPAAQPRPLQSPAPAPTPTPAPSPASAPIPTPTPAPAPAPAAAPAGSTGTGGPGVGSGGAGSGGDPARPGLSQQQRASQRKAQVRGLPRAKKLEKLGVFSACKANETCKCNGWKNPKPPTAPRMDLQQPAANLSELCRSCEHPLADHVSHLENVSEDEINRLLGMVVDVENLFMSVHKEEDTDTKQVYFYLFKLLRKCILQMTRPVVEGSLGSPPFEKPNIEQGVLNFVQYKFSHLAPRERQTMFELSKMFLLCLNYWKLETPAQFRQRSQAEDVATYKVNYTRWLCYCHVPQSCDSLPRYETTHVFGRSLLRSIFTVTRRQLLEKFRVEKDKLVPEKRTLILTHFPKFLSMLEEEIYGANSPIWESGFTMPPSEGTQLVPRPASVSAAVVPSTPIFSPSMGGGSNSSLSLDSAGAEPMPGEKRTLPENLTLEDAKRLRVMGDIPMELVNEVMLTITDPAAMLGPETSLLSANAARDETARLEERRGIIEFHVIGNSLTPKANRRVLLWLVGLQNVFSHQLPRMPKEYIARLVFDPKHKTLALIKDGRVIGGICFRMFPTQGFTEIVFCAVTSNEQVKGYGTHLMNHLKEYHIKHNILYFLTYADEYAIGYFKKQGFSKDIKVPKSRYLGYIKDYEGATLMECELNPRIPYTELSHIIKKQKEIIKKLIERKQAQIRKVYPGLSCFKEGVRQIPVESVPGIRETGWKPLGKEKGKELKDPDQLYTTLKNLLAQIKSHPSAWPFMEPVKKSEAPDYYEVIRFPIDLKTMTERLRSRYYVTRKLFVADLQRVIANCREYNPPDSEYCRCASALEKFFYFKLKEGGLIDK
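ThioGlo1-coupled HAT assay: 20nM GCN5L2, 70uM acetyl-CoA, 75uM H3(1-25) peptide, pH 7.5. Fluorescence read at 340/540nm at start and after 20 min at room temperature.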
TDP1 cell noCPT: qHTS for Inhibitors of human tyrosyl-DNA phosphodiesterase 1 (TDP1): qHTS in cells in absence of CPT. AID 686978, 2013. 15% of 420,000 active. DT40 Tdp1-/- hTDP1 cells, no CPT, ATP luminescence, 48 h. Potency, µM (top dose mostly 46.2 µM), for the others: top-dose activity change, negative = growth inhibition, most hits filed as inhibitors; further: nearly all actives have a fitted effect of over 55% in size
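Chicken DT40 Tdp1-/- cells complemented with human TDP1, screened without camptothecin (DMSO vehicle only), 400 cells/well. Compounds pin-transferred, cells incubated at 37 °C for at least 48 hr. Growth read as ATP-dependent luminescence (CellTiter-Glo, 30 min at RT).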
Starred values were filed as active, the others as inactive; ! = a repeat was not active; [ ] = remark or other dose. The call rests on the fitted dose curve; in most records, active means well fitted curve in the direction sought with a large enough effect; inconclusive means small, poorly fitted or top-dose-only effect, or another doubt; inactive means no such curve, though single readings can be large; an effect the other way counts as inactive or inconclusive. On the % scale 0 is the no-effect control and ±100 the full control effect; potency means the concentration at half of the fitted maximal effect.

Cc1ccc(NC(=O)C2CCCN(S(=O)(=O)c3c(C)nn(C)c3C)C2)c(C)c1 (centres undefined) was read as TDP1 inh 2%, TDP1 cell CPT inconclusive, VDR inh -8%, KAT2A inh -3% and TDP1 cell noCPT inconclusive.
Screening CCNC(=O)c1sc2ncnc(NCCCN3CCOCC3)c2c1C returned TDP1 cell CPT 13%[9.04 µM] and TDP1 cell noCPT -14%.
For CC(C)CCN1C(Nc2ccccc2)=NC[C@@H]1Cc1ccccc1 the results were PLK1 PBD block inconclusive, TDP1 cell CPT inconclusive, VDR inh -6%, KAT2A inh 4% and TDP1 cell noCPT 16µM*.
For O=C(O)c1ccccc1C(=O)Nc1ccc(-n2nc(C(F)(F)F)cc2C(F)(F)F)cc1 the results were PLK1 PBD block 4%, TDP1 inh 3%, TDP1 cell CPT 15%, VDR inh -2%, KAT2A inh -3% and TDP1 cell noCPT 10%.
COc1ccc(CCNC(=O)NCc2noc3ccccc23)c(OC)c1 was read as TDP1 inh 3%, TDP1 cell CPT inconclusive, VDR inh 9%, KAT2A inh -3% and TDP1 cell noCPT 21µM*.
`CC1(C)CC(=O)C2=C(C1)NC(Nc1nc3ccccc3o1)=NC2c1cccnc1` (centres undefined) gave TDP1 inh 0%, TDP1 cell CPT inconclusive, VDR inh 7% and TDP1 cell noCPT -26%.
For Cc1cccc(NC(=O)c2c(O)c3ccccc3n(C)c2=O)c1 the results were PLK1 PBD block 1%, TDP1 cell CPT inconclusive, VDR inh 7%, KAT2A inh 1% and TDP1 cell noCPT 15µM*.
For CCC(Oc1ccc(F)cc1)C(=O)N1CCCCCCC1 (centres undefined) the results were PLK1 PBD block -16%, TDP1 cell CPT 4%, VDR inh -3%, KAT2A inh 2% and TDP1 cell noCPT -15%.
Screening COc1ccc(N(CC(=O)Nc2cc(Cl)ccc2OC)S(=O)(=O)c2c(C)noc2C)cc1 returned PLK1 PBD block -1%, TDP1 inh 0%, TDP1 cell CPT 3.3µM*, VDR inh 12%, KAT2A inh -10% and TDP1 cell noCPT 4.1µM*.
CCOC(=O)c1ccc(-n2c(C)nc3c(cnn3-c3ccc(Cl)cc3)c2=O)cc1 was read as PLK1 PBD block -3%, TDP1 inh 2%, TDP1 cell CPT 8.2µM*!, VDR inh -1%, KAT2A inh -5% and TDP1 cell noCPT 5.8µM*!.
`CC(=O)c1c(N2CCN(C)CC2)nc(=S)n(Cc2ccccc2)c1C` gave PLK1 PBD block -6%, TDP1 inh -1%, TDP1 cell CPT -7%, VDR inh -14%, KAT2A inh 0% and TDP1 cell noCPT 9%.
Cc1ccc2c(c1)c1c(c(=O)n(-c3ccccc3C)c(=O)n1Cc1cccc(F)c1)n2C was read as TDP1 inh 6%, TDP1 cell CPT 13µM*, VDR inh 5%, KAT2A inh -28% and TDP1 cell noCPT 9.2µM*.
`Cc1cc(NC(=O)CS(=O)(=O)c2cn(Cc3cccc(Br)c3)c3ccccc23)no1` gave PLK1 PBD block 0%, TDP1 cell CPT 26µM* and TDP1 cell noCPT inconclusive.
For COc1ccc(S(=O)(=O)N2N=C(C)Oc3ccccc3C2=O)cc1 the results were PLK1 PBD block -2%, TDP1 inh 1%, TDP1 cell CPT 2.9µM*, VDR inh -1%, KAT2A inh 23% and TDP1 cell noCPT 2.9µM*.
`CC(/C=N/NC(=O)c1nnn(-c2nonc2N)c1C(C)C)=C\c1ccccc1` gave PLK1 PBD block 1%, TDP1 inh 2%, TDP1 cell CPT inconclusive, VDR inh 11%, KAT2A inh -16% and TDP1 cell noCPT inconclusive.
O=C(NCc1cccs1)C1CCN(S(=O)(=O)c2ccccc2F)CC1 was read as PLK1 PBD block -14%, TDP1 inh 6%, TDP1 cell CPT -2%, VDR inh 1%, KAT2A inh -2% and TDP1 cell noCPT 0%.
C=C(C)COc1ccc(-c2n[nH]c(C)c2-c2ccc(OC)c(OC)c2)c(O)c1 was read as PLK1 PBD block 6%, TDP1 cell CPT 3.7µM*, VDR inh 6%, KAT2A inh -15% and TDP1 cell noCPT 2.6µM*.
Screening Cc1cc(C)c(CSc2ncnc3nc[nH]c23)c(C)c1 returned PLK1 PBD block -9%, TDP1 inh -3%, TDP1 cell CPT -17%, VDR inh -2%, KAT2A inh 1% and TDP1 cell noCPT -27%.
Screening COc1ccc(C(=O)Nc2ccc(S(=O)(=O)NC(C)=O)cc2)cc1[N+](=O)[O-] returned PLK1 PBD block -9%, TDP1 inh 1%, TDP1 cell CPT 1%, VDR inh -16%, KAT2A inh -11% and TDP1 cell noCPT -7%.
CCn1cc(C(=O)N2CC(C)CC(C)C2)c(=O)c2cc(S(=O)(=O)N(C)C)ccc21 (centres undefined) was read as PLK1 PBD block 21µM*, TDP1 cell CPT -26%, VDR inh -16%, KAT2A inh -20% and TDP1 cell noCPT -11%.
Screening CC(=O)c1cccc(NC(=O)c2oc3c(c2C)-c2nn(Cc4ccc(Cl)cc4)cc2CC3)c1 returned TDP1 inh 8%, TDP1 cell CPT inconclusive, VDR inh 1%, KAT2A inh -14% and TDP1 cell noCPT 26µM*.
`COc1ccccc1N(CC(O)Cn1ccnc1C)S(=O)(=O)c1ccccc1` (centres undefined) gave PLK1 PBD block -11%, TDP1 inh -5%, TDP1 cell CPT -10%, VDR inh -27%, KAT2A inh -2% and TDP1 cell noCPT -16%.
Screening O=C(N/N=C/c1cccc([N+](=O)[O-])c1)c1cnccn1 returned PLK1 PBD block -2%, TDP1 inh 5%, TDP1 cell CPT -1%, VDR inh 14%, KAT2A inh -2% and TDP1 cell noCPT 1%.
For CC1(c2ccccc2Br)NC(=O)N(CC(=O)NC2CCCCC2)C1=O (centres undefined) the results were PLK1 PBD block -9%, TDP1 inh 0%, TDP1 cell CPT -9%, VDR inh 4%, KAT2A inh -1% and TDP1 cell noCPT 3%.
`CCN(CC)C(=O)c1cccc(-c2csc(C(O)c3ccc(F)c(OC)c3)n2)c1` (centres undefined) gave PLK1 PBD block -7%, TDP1 cell CPT 18µM* and TDP1 cell noCPT 16µM*.
